# TROY signal inh = inhibitors of TROY-driven NF-kB signaling, primary screen, Q293 LMP1-TROYcd cells, NF-kB luciferase, uHTS; 360,000 compounds, 0.98% hits; Q293 LMP1-TROYcd NF-kB luciferase reporter, 4 h; inhibition, % at 10 µM;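 active = compounds whose plate-normalised and pattern-corrected inhibition of the luciferase reporter signal at the single screening dose is 50% or more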
# EWS-Fli block = EWS/Fli-driven NR0B1 reporter inhibitors, primary screen, A673 cells, NR0B1 luciferase, luminescence, MLPCN library | AID 651661, 2012 | 350,000 compounds, 0.67% hits | inhibition, % at 12.6 µM | viability-normalised;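 active = mean inhibition of at least 50% after viability correction, with every replicate also passing that limit; inconclusive = mean reaches 50% but only one of two replicates passes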;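 note: firefly luciferase signal divided by Alamar Blue viability fluorescence both relative to DMSO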
# EBV LMP1 NFkB = EBV LMP1-driven NF-kappaB luciferase reporter inhibitors, primary screen, cell-based, luminescence, single point. LMP1-induced NF-kappaB luciferase reporter cells. inhibition, % at 12.5 µM. 350,000 compounds, 0.69% hits. AID 504558, 2011; in the data active = inhibition above about 41%; inconclusive = no clear call, values can overlap the other calls;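 note: 0% = neutral control wells and 100% = reference inhibitor control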
# LGR2 inh = inhibitors of bursicon-induced LGR2 CRE-luciferase signal, primary screen, cell-based, HEK293, CRE-luciferase reporter, bursicon stimulation; inhibition, % at 9.99 µM; bursicon-stimulated, 4 h; 380,000 compounds, 0.35% hits; AID 720647, 2013;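 active = drop in luminescence signal, shown as inhibition above about 50% in the replicate tests, limit read from the data, passing the limit was not always enough; inconclusive = probably only some replicates passing the limit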;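 note: agonist challenge used bursicon conditioned medium at about half maximal strength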
# PAX8 inh HTS = inhibitors of PAX8-driven TPO luciferase reporter, primary screen, RMG-I cells, single concentration; 360,000 compounds, 1.2% hits; AID 652154, 2013; inhibition, % at 12.6 µM; SteadyGlo, 24 h;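 active = mean replicate inhibition at least 60% with every replicate also reaching 60%; inconclusive = only one of the two criteria is met; inactive = mean below 60% and not all replicates reaching 60%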;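 note: luciferase light reporting Pax8 driven TPO promoter activity; plate controls were median of neutral control wells for no effect and mitoxantrone controls for full effect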
# TWEAK Fn14 block = inhibitors of TWEAK-Fn14 signaling, primary screen, luciferase reporter cells, uHTS | inhibition, % at 10 µM | 360,000 compounds, 2% hits | TWEAK-stimulated Fn14 reporter cells, luciferase luminescence, 8 h; in the data active = inhibition above about 50%
# Numbers without * were called inactive; ? = inconclusive; nt = not tested or not shown; ! = not active in a repeat. Shown are actives, neighbours in structure and some others; about 3.2% of the full set was active somewhere.
SMILES,TROY signal inh,EWS-Fli block,EBV LMP1 NFkB,LGR2 inh,PAX8 inh HTS,TWEAK Fn14 block
NC(=O)c1cn(C2OC(CO)C(O)C2O)c2ncnc(N)c12 (centres undefined),40,55*!,81*,71*,96*,89*
O=C(O)[C@@H]1[C@@H](CO)[C@@H]2Cn3c(ccc(-c4ccccc4)c3=O)[C@H]1N2C(=O)C1CCCCC1,nt,2,nt,-1,-12,nt
COC(=O)[C@@H]1[C@@H](CO)[C@@H]2Cn3c(ccc(-c4ccc(F)cc4)c3=O)[C@H]1N2C(=O)c1ccccc1F,nt,1,nt,-15,-1,nt
O=C(Cc1ccccn1)N1CCCCN2[C@H](CO)[C@@H](c3ccc(-c4ccc(F)cc4)cc3)[C@H]2C1,nt,-2,nt,3,0,nt
CC1=CC2OC3CC4OC(=O)C=CC=CC(C(C)O)OCC(O)C5(C)OC5C(=O)OCC2(CC1O)C4(C)C31CO1 (centres undefined),83*,45,97*,102*,102*,99*
Cc1cc([N+](=O)[O-])c(Cl)cc1NC(=O)C(C)C,-1,nt,-1,0,6,4
COC(=O)C1=C(c2ccc3ccccc3c2)C[C@@H]2CC[C@H]1N2C(=O)N1CCC(O)CC1,2,nt,85*,nt,nt,1
CN(C)C(=O)Oc1ccc(Cl)c2ccccc12,-11,nt,-17,nt,nt,-8
Oc1c(Br)c(Br)c(Br)c(Br)c1Br,71*,nt,7,nt,nt,2
O=C1NC(=O)C(=Cc2ccc(-c3ccc(Cl)cc3)o2)C(=O)N1,56*,nt,1,nt,nt,80*
COC(=O)[C@H]1[C@H](CO)[C@H]2Cn3c(ccc(-c4ccc(F)cc4)c3=O)[C@@H]1N2Cc1ccccc1,nt,-7,nt,-10,-2,nt
COCCOC(=O)c1c(N)n(Cc2ccc(OC)cc2)c2nc3ccccc3nc12,61*,nt,3,nt,nt,39
CCN1/C(=C/C=C/C2=[N+](CC)c3ccccc3C2(C)C)C(C)(C)c2ccccc21,66*,59*,39,55*,106*,82*
Cc1ccc(C[n+]2c(-c3ccc(C)cc3)cc(-c3ccc(C)cc3)cc2-c2ccc(C)cc2)cc1,42,nt,?,nt,nt,92*
C[C@H]1CCC/C=C/C2C[C@H](O)CC2[C@H](O)/C=C/C(=O)O1 (some centres undefined),-63,nt,-31,nt,nt,57*
O=C(Cc1cccnc1)N1CCCCN2[C@H](CO)[C@@H](c3ccc(C#CC4CCCC4)cc3)[C@@H]2C1,nt,1,nt,0,-4,nt
O=C(COc1ccc(Cl)cc1Cl)N1CCN(C/C=C/c2ccccc2)CC1,37,nt,9,1,nt,24
N#Cc1cn(C2OC(CO)C(O)C2O)c2ncnc(N)c12 (centres undefined),52*,-7,-181,94*,96*,72*
C=C1C(=O)[C@@]23C[C@H]4[C@@H]5[C@@]6(C)CCC[C@@]57[C@@H]2[C@@H](O)[C@@H]1C[C@H]3[C@H]7N4C6,16,42,-3,59*,nt,50
Cc1cc([N+](=O)[O-])c2ccccc2[n+]1[O-],-31,nt,90*,nt,nt,4
CC=CC(C)=CC(C)C(=O)CC(O)CC1CC(=O)NC(=O)C1 (centres undefined),29,-22,14,17,14,3

# Screening data: PubChem BioAssay, several laboratories
